Screens deposited in PubChem by National Center for Advancing Translational Sciences (NCATS).
USP2a inh = qHTS Assay for Inhibitors of Ubiquitin-specific Protease USP2a Using CHOP2 as the Reporter | Ubiquitin carboxyl-terminal hydrolase 2 (Homo sapiens), O75604 | USP2 core, Ub-CHOP2 coupled fluorogenic reporter, 485/531 | Potency, µM (doses to about 38.3 µM), for the others: at the top dose activity change, negative = inhibition, usual class: inhibitors | 0.01% of 330,000 active;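 further: potency means the concentration at half of the fitted maximal effect; plate controls were DMSO wells for no effect and full inhibition by NEM control for full effect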
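Deubiquitinase activity read as fluorescence (485/531 nm) after Ub-CHOP2 cleavage activates the enterokinase reporter on its substrate; USP2 core 10nM, Ub-CHOP2 and substrate 25nM each, 30min compound preincubation then 60min RT; data normalized to NEM, curves fitted.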
VDR inhibitor = Inhibitors of the vitamin D receptor (VDR): qHTS; Vitamin D3 receptor (Homo sapiens), P11473; VDR-SRC2-3 peptide fluorescence polarization, 2 h; Potency, µM, without a hit: max response, negative = inhibition, actives largely listed as inhibitors; 0.93% of 400,000 active; AID 504847, 2011; further: potency means the concentration at half of the fitted maximal effect
Target sequence (P11473 whole entry, looked up): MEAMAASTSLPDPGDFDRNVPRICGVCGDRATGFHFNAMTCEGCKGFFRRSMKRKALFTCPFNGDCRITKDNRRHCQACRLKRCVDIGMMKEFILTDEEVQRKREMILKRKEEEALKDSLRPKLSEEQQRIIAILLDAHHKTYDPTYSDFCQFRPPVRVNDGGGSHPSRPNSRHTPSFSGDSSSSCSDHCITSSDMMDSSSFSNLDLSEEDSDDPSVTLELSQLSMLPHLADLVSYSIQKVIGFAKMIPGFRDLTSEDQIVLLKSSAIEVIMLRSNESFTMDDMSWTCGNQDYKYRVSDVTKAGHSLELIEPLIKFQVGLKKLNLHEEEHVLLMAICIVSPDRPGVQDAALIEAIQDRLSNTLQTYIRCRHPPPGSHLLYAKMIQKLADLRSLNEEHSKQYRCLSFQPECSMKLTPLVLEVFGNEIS
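Two reagent solutions held at 4 deg C in the dark were dispensed, compounds pinned at 23 nl, and the mixture incubated 2 h at room temperature. Read-out: fluorescence polarization of VDR–SRC2-3 peptide binding.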
GALK inhibitor = qHTS Assay for Inhibitors of Human Galactokinase (GALK) | Purified GALK, Kinase-Glo residual ATP luminescence | Potency, µM (highest dose often 57.5 µM), without a hit: at the highest dose activity change, negative = inhibition, actives largely listed as inhibitors | 0.007% of 270,000 active | AID 1868, 2009; further: potency means the concentration at half of the fitted maximal effect
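5 nM enzyme, 35 uM ATP, 100 uM galactose, 20 mM HEPES pH8.0, 5 mM MgCl2; 1 h RT; residual ATP by Kinase-Glo Plus luminescence, qHTS format.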
USP1-UAF1 inh = Inhibitors of USP1/UAF1: Primary Screen; recombinant USP1/UAF1, Ub-Rhodamine cleavage fluorescence; Potency, µM (highest dose often 57.1 µM), inactives show at the highest dose activity change, negative = inhibition, usual class: inhibitors; 0.23% of 390,000 active; further: potency means the concentration at half of the fitted maximal effect; nearly all actives have a fitted effect of over 60% in size
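In this screen, compounds sit with the deubiquitinase complex (1nM) for 15 min at room temperature before Ub-Rho is added at 150nM final. Fluorescence rise is then followed for 6 reads every 60 seconds.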
PLK1 PBD block = qHTS for Inhibitors of PLK1-PDB (polo-like kinase 1 - polo-box domain): Primary Screen; Serine/threonine-protein kinase PLK1 (Homo sapiens), P53350; Plk1 PBD binding of FITC phosphopeptide, fluorescence polarization; Potency, µM, for the others: max response, negative = inhibition, usual class: inhibitors; 2.8% of 360,000 active; AID 720504, 2013; further: potency means the concentration at half of the fitted maximal effect; series mostly up to about 57 µM; nearly all actives have a fitted effect of over 65% in size
Coupling enz = qHTS Assay for Inhibitors of Fructose-1,6-bisphosphate Aldolase from Giardia Lamblia: Coupling assay counterscreen | coupling enzyme system counterscreen, AmpLite Red fluorescence | activity change, negative = inhibition, % at 58.2 µM, hits read low | 0.67% of 290,000 active | AID 2472, 2010; in the data active means activity change below about -30%
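Coupling enzymes only (glyceraldehyde-3-phosphate) + compound, at 57.5 uM final, 10 min RT; add substrate/coupling/AmpLite Red mix, 20 min RT; fluorescence ex 525/em 598 nm. Actives flag coupling-system interference.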
* = called active by the depositor; ? = inconclusive; . = not tested or not shown. An excerpt weighted towards active compounds, which were near 3.2% of everything screened. Unless noted, the call rests on the fitted dose curve; in most records, active means well fitted curve in the direction sought with a large enough effect; inconclusive means small, poorly fitted or top-dose-only effect, or another doubt; inactive means no such curve, though single readings can be large; an effect the other way counts as inactive or inconclusive. Unless noted, on the % scale 0 is the no-effect control and ±100 the full control effect.

SMILES	USP2a inh	VDR inhibitor	GALK inhibitor	USP1-UAF1 inh	PLK1 PBD block	Coupling enz
CN1C(=O)/C(=C/c2ccccc2OCc2ccccc2F)NC1=S	4%	-20%	.	-4%	-16%	-1
O=C(O)c1ccc(/C=C2\SC(=S)N(Nc3ccccc3)C2=O)cc1	9%	?	-9%	-7%	21µM*	13
COc1ccccc1-n1cnnc1SCC(=O)c1c[nH]c2ccccc12	0%	?	0%	-21%	27µM*	1
Cc1cc(C)c2c(=O)n(CC(=O)NCCCN3CCOCC3)sc2n1	1%	?	0%	-18%	1.5µM*	3
COc1ccccc1C(=Cc1ccc([N+](=O)[O-])cc1)C(=O)O	.	.	.	-20%	-4%	.
CCOC(=O)c1c(NC(=O)C2c3ccccc3Oc3ccccc32)sc(C(=O)N(CC)CC)c1C	-18%	71µM*	-1%	-13%	?	-9
CC(=O)N1CCN(C(=O)c2cccc(S(=O)(=O)NCc3ccccc3)c2)CC1	-2%	-10%	.	3%	-7%	.
CCN1CCC[C@H]1CNC(=O)c1cc(S(N)(=O)=O)ccc1OC	2%	2%	-2%	.	.	3
CCc1nc2c(OCc3ccccc3)cccn2c1N(C)C(=O)c1ccc(OC)cc1	.	.	.	.	33%	.
CCOC(=O)C1=C(C(C)=O)C(c2cccnc2)C(C#N)=C(N)O1 (stereo unspecified)	3%	-11%	1%	-13%	-7%	-34*
COc1ccc(C2=NN(c3ccccc3)C(=O)/C2=C\c2ccc(O)c(OC)c2)cc1	-7%	-10%	3%	-25%	?	12
CCc1nnc(NC(=O)c2nc(SCc3ccccc3F)ncc2Cl)s1	.	4%	.	-3%	.	.
CC(NC(=O)c1ccc(Cn2cc([N+](=O)[O-])cn2)cc1)c1ccccc1 (stereo unspecified)	3%	?	1%	-5%	27µM*	1
Cc1ccc(S(=O)(=O)/N=C2\C=C(Nc3ccc(O)cc3)C(=O)c3ccccc32)cc1	-13%	14%	.	11µM*	-6%	.
O=C(O)c1cccc(NS(=O)(=O)c2ccc3c(c2)C(=O)c2ccccc2C3=O)c1	5%	-15%	3%	-28%	-6%	4
CC(=O)C1(O)Cc2c(O)c3c(c(O)c2C(OC2CC(N)C(O)C(C)O2)C1)C(=O)c1c(O)cccc1C3=O (stereo unspecified)	.	1%	.	.	.	.
COC(=O)c1ccc(CNC(=O)CCC(=O)N2CCOCC2)cc1	1%	-18%	.	-6%	-7%	.
CCCCOC(=O)C(C#N)c1nc2ccccc2nc1N1CCOCC1 (stereo unspecified)	2%	4%	-3%	-11%	-2%	-5
CC(C)C(NC(=O)CN(c1cccc(F)c1)S(C)(=O)=O)C(C)C	0%	0%	-4%	-3%	-11%	-4
CNC(=S)NNC(=O)c1cccc(N(C)C)c1	3%	-8%	-2%	-15%	-8%	-3
CCN(c1ccccc1C)S(=O)(=O)c1ccc(N2CCCCS2(=O)=O)cc1	.	1%	.	-11%	.	.
O=C(NCc1cccnc1)Nc1cccc(Cl)c1	3%	-6%	.	2%	-14%	1
O=C(NC1c2ccccc2-c2ccccc21)c1ccccc1	0%	-22%	1%	-6%	27µM*	0
CCCCCN(C(=O)CCC(=O)OCC(=O)N1CCC(C)CC1)c1c(N)n(CCCC)c(=O)[nH]c1=O	0%	-30%	.	-11%	-7%	.
O=C(Nc1nc(-c2ccccc2)ns1)c1ccncc1	3%	?	4%	-12%	8.4µM*	-1
SMILES	USP2a inh	VDR inhibitor	GALK inhibitor	USP1-UAF1 inh	PLK1 PBD block	Coupling enz
S=C(Nc1cc(Cl)ccc1Cl)Nn1cnnc1	-1%	79µM*	-1%	-7%	21µM*	6
CC(Sc1nc(-c2ccccc2)c(C#N)c(=O)[nH]1)C(=O)Nc1ccc(F)cc1 (stereo unspecified)	.	0%	.	-21%	.	.
O=C(O)C(c1ccccc1)N1C(=O)/C(=C\c2ccc(-c3ccccc3Cl)o2)SC1=S (stereo unspecified)	?	50µM*	-2%	?	?	2
Cc1c(C(=O)N2CCCCC2)c(S(=O)(=O)Nc2cccc(Br)c2)c(C)n1C	2%	15%	-2%	-11%	-5%	3
CSc1ccccc1OCc1cc(C(=O)N2CCN(C3CCCC3)C(=O)C2)no1	2%	8%	5%	-7%	-4%	.
Nc1ccc(Cl)cc1C(=O)OCC(=O)NC1CCS(=O)(=O)C1 (stereo unspecified)	-2%	-5%	0%	-9%	-9%	0
O=c1ccc(/C=C/c2ccccc2)nn1Cc1ccc(F)cc1	-3%	-15%	9%	-14%	-2%	2
CC(=O)N1CCOc2ccc(S(=O)(=O)NC[C@H]3O[C@@H](n4ccc(N)nc4=O)[C@H](O)[C@@H]3O)cc21	.	.	.	4%	-10%	.
O=C(CCl)c1ccc(Cc2ncc(C(F)(F)F)cc2Cl)s1	-1%	?	-3%	-26%	2.4µM*	3
Cc1ccc(NS(=O)(=O)c2cc([N+](=O)[O-])ccc2NNC(=S)Nc2cc(C)ccc2C)c(C)c1	-12%	?	1%	-14%	?	-5
CCn1c(CC(=O)Nc2ccc(F)cc2)nnc1SCC(=O)N1CCOCC1	2%	19%	-2%	-1%	30µM*	.
CC(C)(C)C1CCc2c(sc(NC(=O)CSc3ncn[nH]3)c2C#N)C1 (stereo unspecified)	-9%	-22%	-1%	-12%	19µM*	-3
CC(C)CN(C(=O)COC(=O)CSc1ccc([N+](=O)[O-])cc1)C1CCS(=O)(=O)C1 (stereo unspecified)	0%	?	.	-16%	19µM*	.
Cc1cccc(NC(=O)Nc2c(C)n(C)n(-c3ccccc3)c2=O)c1	-1%	?	3%	-10%	24µM*	1
Cc1nc2ccccc2nc1OCC(=O)NCc1ccc2c(c1)OCO2	-3%	-11%	3%	-9%	2.7µM*	1
